Most compounds without a hit are left out; they make up all but 7.5% or so of the library.
SMN2 splice up = SMN2 splice variant enhancement; Potency, µM (doses to about 46.1 µM), for the others: at the highest dose activity change, positive = activation, most hits filed as activators; actives 2.8% (n = 210,000); HEK293 SMN2-luciferase splicing reporter, luminescence, 30-36 h; AID 1458; also: % of control where 0% means no effect; nearly all actives have a fitted effect of over 55% in size
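qHTS luciferase splicing reporter: luminescence rises when SMN2 exon 7 is included in transfected HEK293 cells. Compound exposure lasted 30-36 h at 37C, with 4.5 mM final sodium butyrate as control, followed by a ONE-Glo read.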
NPC1 promoter act = activates the NPC1 promoter | Huh7 NPC1 promoter luciferase reporter, 24 h | Potency, µM (top dose mostly 9.22 µM), inactives show at the top dose activation, actives largely listed as activators | actives 2.4% (n = 320,000) | AID 485313; also: % of control where 0% means no effect; nearly all actives have a fitted effect of over 60% in size
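Huh7 cells stably carrying NPC1 promoter–luciferase, plated in Opti-MEM with 10% FBS for 2 h, were exposed to compound in DMSO for 24 h at 37 °C; luciferase reagent was added for 10 min and luminescence read.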
Rab9 promoter act = activators of Rab9 promoter; AID 485297; Huh7 Rab9 promoter-luciferase reporter, luminescence, 24 h; Potency, µM (series often up to 9.22 µM), inactives show at the highest dose activation, negative = inhibition, hits mostly activators; actives 2.8% (n = 320,000); also: % of control where 0% means no effect; nearly all actives have a fitted effect of over 60% in size
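Cell-based reporter: Huh7 stable for Rab9 promoter-driven luciferase, plated in reduced-serum medium with 10% FBS at 1500 cells/well, compound-treated 24 h at 37 °C, luminescence read after 10 min reagent.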
FLuc modulator = inhibits or activates purified firefly luciferase, miR-21 counter-screen | P08659 | purified FLuc, Km substrates, luminescence inhibition | Potency, µM (top dose mostly 57.5 µM), for the others: at the highest dose activity change, negative = inhibition, usual class: inhibitors | actives 6.9% (n = 360,000) | AID 588342;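 also: plate controls were vehicle for no effect and reference inhibitor for full effect; nearly all actives have a fitted effect of over 55% in size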
Target sequence (P08659 whole entry, looked up): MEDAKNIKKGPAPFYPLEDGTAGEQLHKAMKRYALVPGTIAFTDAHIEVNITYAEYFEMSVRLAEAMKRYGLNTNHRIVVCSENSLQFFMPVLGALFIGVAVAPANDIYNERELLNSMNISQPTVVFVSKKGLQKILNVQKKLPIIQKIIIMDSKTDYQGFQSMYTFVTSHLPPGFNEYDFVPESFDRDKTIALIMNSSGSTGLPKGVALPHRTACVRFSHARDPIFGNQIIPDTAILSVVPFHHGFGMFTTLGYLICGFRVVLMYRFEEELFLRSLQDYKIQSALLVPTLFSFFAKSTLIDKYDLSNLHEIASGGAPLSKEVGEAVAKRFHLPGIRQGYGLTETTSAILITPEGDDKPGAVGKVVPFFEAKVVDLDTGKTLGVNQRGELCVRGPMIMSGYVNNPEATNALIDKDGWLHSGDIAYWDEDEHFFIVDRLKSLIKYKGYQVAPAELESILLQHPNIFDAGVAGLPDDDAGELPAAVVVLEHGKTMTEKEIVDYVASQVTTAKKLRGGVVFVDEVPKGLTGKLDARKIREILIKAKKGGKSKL
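Biochemical qHTS of compounds, final roughly 60 µM downward over six points, against 10 nM purified firefly luciferase using Km concentrations of substrates (10 uM D-luciferin, 10 uM ATP) in Tris acetate pH 7.5 buffer; luminescence output.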
ELG1 genotoxic = genotoxicity induction in ELG1-luciferase HEK293T cells. AID 504466. HEK293T ELG1-luciferase reporter, luminescence, 16 h. Potency, µM (titrated, usually from 46 µM), for inactives: at the highest dose activity change, positive = activation, most hits filed as activators. actives 1.3% (n = 330,000); also: % of control where 0% means no effect; nearly all actives have a fitted effect of over 60% in size
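After overnight (16 hr) compound treatment at 37 °C, ELG1-luciferase HEK293T cells were lysed with ONE-Glo; luminescence quantified 30 min later at room temperature.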
Active calls of the source: *; ! = not active in a repeat; [ ] = another dose, or the depositor's remark. Calls follow the shape of the dose curve; as a rule, active = well fitted curve in the direction sought with a large enough effect; inconclusive = small, poorly fitted or top-dose-only effect, or another doubt; inactive = no such curve, though single readings can be large; an effect the other way counts as inactive or inconclusive. Potency is read from the fitted curve at half-maximal effect.

Results for CC1(C)OC(=O)C(=NNc2ccc(C(=O)O)cc2)C(=O)O1 ?
NPC1 promoter act: 0.9%; Rab9 promoter act: 13.3%; FLuc modulator: -0.4%; ELG1 genotoxic: 0.6%

What do the screens show for `O=c1oc2ccccc2n1CSc1nc2ccccc2s1`?
SMN2 splice up: 14.2%; NPC1 promoter act: 2.82µM*; Rab9 promoter act: 3.98µM*; FLuc modulator: 12µM*; ELG1 genotoxic: inconclusive

How did CCN(CC)c1ccc(/C=N/Nc2nc3ccccc3[nH]2)cc1 do in these assays?
SMN2 splice up: -92.1%; NPC1 promoter act: 24.1%; Rab9 promoter act: inconclusive; FLuc modulator: 6.01µM*; ELG1 genotoxic: inconclusive

What do the screens show for `COc1ccc(C(=O)Nc2ccccn2)cc1`?
SMN2 splice up: 2.4%; NPC1 promoter act: -2.5%; Rab9 promoter act: -4.1%; FLuc modulator: 2.2%; ELG1 genotoxic: -1.9%

Results for COC(=O)c1ccc(C(NC(=O)OCc2ccccc2)/C(=C/[C@@H](C)C(=O)NC2CCCCC2)c2cccnc2)cc1 (stereo not given in full) ?
SMN2 splice up: -4.5%

How did O=C1NC(c2ccc(Br)cc2)=N/C1=C/c1ccco1 do in these assays?
SMN2 splice up: 7.08µM*; NPC1 promoter act: 3.55µM*; Rab9 promoter act: 2.51µM*; FLuc modulator: 0.601µM*; ELG1 genotoxic: inconclusive

How did O=C(Nc1ccc(N2CCOCC2)c(Cl)c1)c1ccc(F)cc1 do in these assays?
SMN2 splice up: 11.2µM*; NPC1 promoter act: inconclusive; Rab9 promoter act: 2.51µM*; FLuc modulator: 13.5µM*; ELG1 genotoxic: 2.0%

Results for COc1ccc(NC(=O)c2sc(Cl)nc2-c2ccccc2)cc1 ?
SMN2 splice up: 21.5%; NPC1 promoter act: -0.8%; Rab9 promoter act: 17.4%; FLuc modulator: -0.2%; ELG1 genotoxic: 0.3%

What do the screens show for `CN1CCCN(S(=O)(=O)c2cccc(Cl)c2Cl)CC1`?
SMN2 splice up: 12.6%; NPC1 promoter act: 1.5%; Rab9 promoter act: 1.5%; FLuc modulator: -1.4%; ELG1 genotoxic: -2.8%

What do the screens show for `COC(=O)CNC(=O)CSc1ccccn1`?
NPC1 promoter act: -0.1%; Rab9 promoter act: -5.7%; FLuc modulator: -3.6%; ELG1 genotoxic: -0.4%

What do the screens show for `CC(=O)Nc1cc(C(=O)OCC(=O)c2ccccc2)ccc1C`?
SMN2 splice up: 10µM*; NPC1 promoter act: 3.16µM*; Rab9 promoter act: 4.47µM*; FLuc modulator: 19µM*; ELG1 genotoxic: 14.6µM*

How did CCOC(=O)c1cnc2c(-c3ccc(Cl)cc3)cnn2c1C do in these assays?
SMN2 splice up: 11.2µM*; NPC1 promoter act: 1.78µM*; Rab9 promoter act: 0.891µM*; FLuc modulator: 0.601µM*; ELG1 genotoxic: 2.59µM*

Results for Cc1cccc(CSc2nnc(-c3ccco3)o2)c1 ?
SMN2 splice up: 26.0%; NPC1 promoter act: 17.8%; Rab9 promoter act: 15.8%; FLuc modulator: inconclusive; ELG1 genotoxic: inconclusive

What do the screens show for `CCOC(=O)c1c(C)[nH]c(C(=O)OCc2ccccc2)c1C`?
NPC1 promoter act: 1.26µM*; Rab9 promoter act: 0.631µM*; FLuc modulator: 2.13µM*; ELG1 genotoxic: 1.83µM*

What do the screens show for `Nc1ccc(-c2cn3cccnc3n2)cc1`?
SMN2 splice up: 30.9%; NPC1 promoter act: 23.6%; Rab9 promoter act: inconclusive; FLuc modulator: inconclusive; ELG1 genotoxic: 12.8%

What do the screens show for `Cc1cc(C)c2c(N)c(C(=O)c3ccccc3)oc2n1`?
SMN2 splice up: -7.3%; FLuc modulator: 23.9µM*

What do the screens show for `COc1ccccc1NC(=O)C1=C(C)NC(=O)NC1c1ccco1` (stereo not given)?
NPC1 promoter act: -5.4%; Rab9 promoter act: -4.0%; FLuc modulator: 0.4%; ELG1 genotoxic: -0.9%

Results for COc1ccc(-c2cc(=O)c3cc(OC)ccc3o2)cc1 ?
SMN2 splice up: 0.891µM*!; NPC1 promoter act: 0.501µM*; Rab9 promoter act: 0.251µM*; FLuc modulator: 0.213µM*; ELG1 genotoxic: inconclusive

How did COc1cccc(-n2c(COc3ccc(C)cc3)nnc2SCC(=O)O)c1 do in these assays?
SMN2 splice up: 2.7%; NPC1 promoter act: 8.9%; Rab9 promoter act: 0.2%; FLuc modulator: 0.3%; ELG1 genotoxic: 1.2%

Results for O=C(Nc1ccccc1)Nc1ccccn1 ?
SMN2 splice up: 14.1µM*; NPC1 promoter act: inconclusive; Rab9 promoter act: inconclusive; FLuc modulator: 12µM*; ELG1 genotoxic: inconclusive

How did ClCc1csc(N/N=C/c2cccs2)n1 do in these assays?
NPC1 promoter act: 3.8%; Rab9 promoter act: 20.7%; FLuc modulator: 15.1µM*; ELG1 genotoxic: 1.3%

What do the screens show for `COc1cccc(-c2nnc(SCC(=O)N3CC(C)CC(C)C3)o2)c1` (stereo not given)?
SMN2 splice up: -21.3%; NPC1 promoter act: 0.3%; Rab9 promoter act: -8.9%; FLuc modulator: 2.5%; ELG1 genotoxic: -2.2%

What do the screens show for `COCCNC(=O)CN(Cc1ccc(OC)cc1)C(=O)CCC(=O)Nc1nccs1`?
NPC1 promoter act: -1.8%; Rab9 promoter act: -1.7%; FLuc modulator: -0.9%; ELG1 genotoxic: -1.2%

What do the screens show for `CCC(C(=O)NC1CCCC1)N(C(=O)c1snc(C(N)=O)c1N)c1ccc(OC)c(OC)c1` (stereo not given)?
NPC1 promoter act: -0.8%; Rab9 promoter act: -9.3%; FLuc modulator: 0.2%; ELG1 genotoxic: 1.0%

How did CN(C)CCN(C(=O)c1ccco1)c1nc2cc3c(cc2s1)OCCO3 do in these assays?
NPC1 promoter act: 18.1%; Rab9 promoter act: 18.4%; FLuc modulator: -12.5%; ELG1 genotoxic: 18.3µM*

What do the screens show for `COc1ccc2nc(N3C(=O)CNC3=S)sc2c1`?
NPC1 promoter act: 3.55µM*; Rab9 promoter act: 1.26µM*; FLuc modulator: 2.39µM*; ELG1 genotoxic: 20.6µM*

Results for Cc1ccc(S(=O)(=O)N(Cc2ccccc2)C(C)C)cc1 ?
NPC1 promoter act: -4.5%; Rab9 promoter act: -2.2%; FLuc modulator: 1.7%; ELG1 genotoxic: -5.8%

How did Cc1ccc(NC(=O)CC(NC(=O)c2ccccc2Cl)c2ccccc2)nc1 (stereo not given) do in these assays?
NPC1 promoter act: 0.4%; Rab9 promoter act: -0.5%; FLuc modulator: 6.7%; ELG1 genotoxic: inconclusive

What do the screens show for `CCN(CC(=O)Nc1ccccc1C(F)(F)F)C(=O)c1oc2ccc(OC)cc2c1C`?
NPC1 promoter act: 6.4%; Rab9 promoter act: -1.7%; FLuc modulator: 16.9µM*; ELG1 genotoxic: inconclusive

What do the screens show for `COc1ccc2nc(Nc3nc(C)c(C(C)=O)s3)sc2c1`?
SMN2 splice up: 17.4%; NPC1 promoter act: 2.82µM*; Rab9 promoter act: 2.51µM*; FLuc modulator: 4.78µM*; ELG1 genotoxic: inconclusive

How did CO[C@@H](NC(N)=O)C(=O)O do in these assays?
SMN2 splice up: -6.4%[9.22 µM]

How did c1cncc(-c2csc(-c3cccnc3)n2)c1 do in these assays?
NPC1 promoter act: -4.8%; Rab9 promoter act: 0.9%; FLuc modulator: inconclusive; ELG1 genotoxic: -9.0%

How did C/C(=N/NC(=O)c1ccncc1)c1ccc(NC(=O)c2ccccc2)cc1 do in these assays?
NPC1 promoter act: -4.0%; Rab9 promoter act: -0.1%; FLuc modulator: 21.3µM*; ELG1 genotoxic: 1.5%

Results for COc1cc(-c2nc(Cc3ccccc3Cl)no2)cc(OC)c1OC ?
SMN2 splice up: -22.0%; NPC1 promoter act: 2.1%; Rab9 promoter act: 0.4%; FLuc modulator: -0.5%; ELG1 genotoxic: -2.4%

What do the screens show for `Cc1cc(/C=N/Nc2nc(N)ncc2[N+](=O)[O-])c(C)n1-c1cccc(C(F)(F)F)c1`?
NPC1 promoter act: 0.891µM*; Rab9 promoter act: 0.447µM*; FLuc modulator: 1.51µM*; ELG1 genotoxic: inconclusive

Screening results from PubChem BioAssay.
